Measured values reported in PubChem BioAssay.
Calls of active or inactive are those of the source.

How the values were obtained:
[1] = tested on: PRMT1 (protein arginine N-methyltransferase 1); test: PRMT1 binders on small-molecule microarrays, primary screen, biochemical, small-molecule microarray, 635 nm fluorescence (AID 1088); conditions: small-molecule microarray binding, higher = more signal;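 further: binding of Prmt1 protein to compounds spotted on small-molecule microarray slides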
[2] = yeast growth modulation, basal conditions, primary screen, YJM789 clinical isolate, OD600, 24 h (AID 1089);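 further: growth of clinical yeast isolate S. cerevisiae YJM 789 seeded 1000 cells per well; test concentration not given here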; conditions: S. cerevisiae YJM789 growth, higher = more signal, called active from +8 up or from −8 down
[3] = fission yeast growth modulation, primary screen, strain 972, OD600, 24 h, no modulator (AID 1090);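 further: basal condition with compound alone and no growth modifier present; test concentration not given here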; conditions: S. pombe 972 growth, higher = more signal, called active from +8 up or from −8 down
[4] = S. cerevisiae growth modulation with rapamycin, primary screen, strain BY4716, OD600, 96 h (AID 1091); conditions: higher = more signal, called active from +8 up or from −8 down; further: test concentration not given here
[5] = target: Torsin-1A-interacting protein 2 (Homo sapiens) (UniProt Q8NFQ8); test: LULL1 binders on small-molecule microarray, primary screen, cell lysate, human LULL1 lysate, 635/667 nm fluorescence (AID 1092); conditions: hLULL1 lysate binding, 635 nm fluorescence, higher = more signal;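 further: probe is lysate of COS7 cells overexpressing human LULL1; score merges per-feature 667 nm fluorescence with signal-to-noise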
Torsin-1A-interacting protein 2 (Homo sapiens), sequence (Q8NFQ8 whole entry, looked up): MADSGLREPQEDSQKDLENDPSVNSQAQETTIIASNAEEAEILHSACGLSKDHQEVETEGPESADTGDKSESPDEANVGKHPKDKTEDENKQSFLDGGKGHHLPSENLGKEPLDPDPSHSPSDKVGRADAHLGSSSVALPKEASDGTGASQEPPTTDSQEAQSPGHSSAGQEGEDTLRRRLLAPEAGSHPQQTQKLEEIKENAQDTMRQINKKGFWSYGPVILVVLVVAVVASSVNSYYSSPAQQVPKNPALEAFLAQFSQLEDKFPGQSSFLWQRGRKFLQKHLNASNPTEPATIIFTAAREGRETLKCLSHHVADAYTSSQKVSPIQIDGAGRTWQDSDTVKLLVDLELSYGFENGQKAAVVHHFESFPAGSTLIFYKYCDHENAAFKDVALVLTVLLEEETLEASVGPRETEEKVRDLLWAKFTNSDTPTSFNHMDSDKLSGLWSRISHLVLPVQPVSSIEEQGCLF

[6] = E. coli growth modulation, two-sided OD650, primary screen, E. coli filamentation project, strain DRC41, 24 h (AID 1093); conditions: OD650, 24 h, higher = more signal, called active from +8 up or from −8 down;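 further: MC1000 strain lacking acrAB efflux and sulA so SOS filamentation is blocked; test concentration not given here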
[7] = small-molecule microarray binders of probe aLefty2, primary screen, biochemical, biotinylated probe, 635/667 nm fluorescence (AID 1094); conditions: higher = more signal;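 further: score merges spot fluorescence near 667 nm with spot signal-to-noise ratio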
[8] = tested on: Noggin (protein binding on small-molecule microarray); test: Noggin binders on small-molecule microarray, primary screen, biochemical, 635/667 nm fluorescence (AID 1095); conditions: 635 nm fluorescence, higher = more signal;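 further: score merges 667 nm feature fluorescence with signal to noise over triplicate slides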
[9] = target: Neurogenic locus notch homolog protein 3 (Homo sapiens) (UniProt Q9UM47); test: NOTCH3 binders on small-molecule microarray, primary screen, biochemical, 635/667 nm fluorescence (AID 1096); conditions: NOTCH3 binding, 635 nm fluorescence, higher = more signal
Neurogenic locus notch homolog protein 3 (Homo sapiens), sequence (Q9UM47 whole entry, looked up): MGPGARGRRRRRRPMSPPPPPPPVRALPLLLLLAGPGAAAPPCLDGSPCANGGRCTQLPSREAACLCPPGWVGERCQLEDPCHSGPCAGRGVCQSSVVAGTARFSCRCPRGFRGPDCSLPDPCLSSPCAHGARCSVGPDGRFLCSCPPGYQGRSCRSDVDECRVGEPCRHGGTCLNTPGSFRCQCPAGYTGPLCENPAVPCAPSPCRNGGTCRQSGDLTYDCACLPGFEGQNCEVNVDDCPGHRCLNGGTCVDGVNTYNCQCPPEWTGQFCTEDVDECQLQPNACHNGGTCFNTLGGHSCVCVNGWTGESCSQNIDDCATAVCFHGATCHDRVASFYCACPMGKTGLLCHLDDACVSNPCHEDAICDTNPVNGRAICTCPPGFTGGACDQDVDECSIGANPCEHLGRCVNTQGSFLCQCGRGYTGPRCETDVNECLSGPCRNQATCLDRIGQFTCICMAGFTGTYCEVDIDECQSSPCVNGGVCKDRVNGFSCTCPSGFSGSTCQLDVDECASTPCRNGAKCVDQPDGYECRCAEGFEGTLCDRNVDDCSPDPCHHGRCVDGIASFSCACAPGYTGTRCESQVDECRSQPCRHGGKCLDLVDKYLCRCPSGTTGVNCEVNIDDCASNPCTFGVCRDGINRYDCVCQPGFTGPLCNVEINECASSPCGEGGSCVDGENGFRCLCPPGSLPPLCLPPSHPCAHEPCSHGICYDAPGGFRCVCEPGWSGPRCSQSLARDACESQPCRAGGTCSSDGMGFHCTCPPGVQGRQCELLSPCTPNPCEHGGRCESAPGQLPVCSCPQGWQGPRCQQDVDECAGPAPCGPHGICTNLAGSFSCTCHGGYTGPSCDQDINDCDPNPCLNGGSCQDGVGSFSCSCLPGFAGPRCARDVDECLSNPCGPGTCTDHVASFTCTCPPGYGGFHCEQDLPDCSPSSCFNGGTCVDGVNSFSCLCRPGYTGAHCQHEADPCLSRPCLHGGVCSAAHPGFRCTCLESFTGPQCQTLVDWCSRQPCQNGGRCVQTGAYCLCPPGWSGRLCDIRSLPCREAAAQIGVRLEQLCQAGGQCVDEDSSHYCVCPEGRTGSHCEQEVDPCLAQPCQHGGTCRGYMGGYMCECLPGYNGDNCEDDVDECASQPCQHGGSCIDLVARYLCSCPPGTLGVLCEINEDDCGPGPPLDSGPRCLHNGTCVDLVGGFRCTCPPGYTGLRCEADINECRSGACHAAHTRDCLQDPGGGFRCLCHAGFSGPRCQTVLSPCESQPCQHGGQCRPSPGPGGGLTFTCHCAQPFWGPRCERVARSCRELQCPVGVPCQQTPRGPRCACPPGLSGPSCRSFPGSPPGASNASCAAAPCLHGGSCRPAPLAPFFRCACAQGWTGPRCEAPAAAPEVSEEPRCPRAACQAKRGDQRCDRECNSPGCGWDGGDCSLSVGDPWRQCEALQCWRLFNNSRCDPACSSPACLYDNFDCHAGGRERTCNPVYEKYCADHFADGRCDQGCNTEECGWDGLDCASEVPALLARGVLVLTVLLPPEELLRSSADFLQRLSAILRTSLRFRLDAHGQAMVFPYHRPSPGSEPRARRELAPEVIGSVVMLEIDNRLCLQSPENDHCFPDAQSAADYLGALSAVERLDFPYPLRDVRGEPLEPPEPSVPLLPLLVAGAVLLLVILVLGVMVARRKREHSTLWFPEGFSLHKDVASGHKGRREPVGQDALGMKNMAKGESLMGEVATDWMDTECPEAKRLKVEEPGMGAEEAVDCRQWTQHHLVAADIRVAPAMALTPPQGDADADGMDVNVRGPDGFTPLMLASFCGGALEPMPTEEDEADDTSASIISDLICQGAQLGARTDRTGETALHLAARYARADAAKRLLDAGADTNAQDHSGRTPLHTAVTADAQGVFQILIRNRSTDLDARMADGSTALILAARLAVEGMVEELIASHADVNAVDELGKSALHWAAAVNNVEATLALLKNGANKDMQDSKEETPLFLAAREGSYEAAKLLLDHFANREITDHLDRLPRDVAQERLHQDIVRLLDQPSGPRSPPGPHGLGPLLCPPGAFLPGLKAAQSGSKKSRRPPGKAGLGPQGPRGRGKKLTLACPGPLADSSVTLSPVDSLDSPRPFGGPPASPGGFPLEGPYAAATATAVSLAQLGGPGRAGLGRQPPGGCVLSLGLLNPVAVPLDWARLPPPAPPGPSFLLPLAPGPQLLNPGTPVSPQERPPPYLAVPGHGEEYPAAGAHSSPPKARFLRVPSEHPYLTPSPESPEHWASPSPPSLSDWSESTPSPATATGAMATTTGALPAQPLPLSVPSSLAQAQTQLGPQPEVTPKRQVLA

[10] = small-molecule microarray binders of probe aEGFR, primary screen, biochemical, biotinylated probe, 635/667 nm fluorescence (AID 1097); conditions: higher = more signal;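 further: probe is a biotinylated anti-EGFR antibody binding compounds printed on slides; score combines fluorescence near 667 nm and signal to noise of each spot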

Row | SMILES | composite z-score [1] | z-score [2] | z-score [3] | z-score [4] | composite z-score [5] | z-score [6] | composite z-score [7] | composite z-score [8] | composite z-score [9] | composite z-score [10]
1 | CCOC(=O)C[C@H]1[C@H](OC(=O)c2ccccc2-c2ccccc2)[C@@H](NC(=O)c2ccc3ccccc3n2)c2cc(OCCCO)ccc2N1C(=O)c1ccc2ccccc2n1 | 0.215 | -0.717 (inactive) | -0.653 (inactive) | -0.299 (inactive) | 0.84 | 0.597 (inactive) | -0.269 | 0.283 | 0.598 | -0.0512
2 | C=C(CCCC)/C(=C/C[C@@H](OC(C)=O)c1ccc(CO)o1)c1cc(C(=O)OC)ccc1OC | 1.57 | 0.562 (inactive) | -0.911 (inactive) | 0.28 (inactive) | 2.75 | -0.12 (inactive) | -0.134 | 1.44 | 1.06 | 0.021
3 | COc1ccccc1CN1C(=O)c2ccccc2[C@@H](C(=O)NC(C)C)[C@@H]1c1ccc(CO)cc1 | 1.51 | -0.309 (inactive) | -0.0831 (inactive) | -0.352 (inactive) | 2.36 | 1.02 (inactive) | 0.12 | 0.885 | 1.09 | 0.14
4 | CC(C)CNC(=O)[C@@]1(c2ccc([N+](=O)[O-])cc2)CC(=O)N(C2CCCCC2)[C@@H]1c1ccc(CO)cc1I | 0.935 | -0.579 (inactive) | 0.279 (inactive) | -0.143 (inactive) | 1.98 | -0.602 (inactive) | -0.0512 | 0.193 | 0.636 | -0.096
5 | C[C@@H]1ON(c2ccc(C(=O)OC(C)(C)C)cc2)[C@H](c2ccc(Br)cc2)[C@H]1C(=O)N1C(=O)OC[C@H]1Cc1ccccc1 | 1.53 | 0.689 (inactive) | 0.716 (inactive) | 0.71 (inactive) | 2.22 | 0.425 (inactive) | 0.149 | 0.633 | 1.08 | 0.0338
6 | O=C1NCC(=O)N2[C@@H]1C[C@@H](C(=O)O)[C@H]2c1ccc(O)cc1 | 1.56 | 0.442 (inactive) | -0.498 (inactive) | 0.318 (inactive) | 2.6 | 0.984 (inactive) | 0.0875 | 1.44 | 1.08 | -0.326
7 | COc1ccc(C(O)C2C=CC3C(=O)N(Cc4ccccc4)C(=O)C3N2n2cnnc2)c2ccccc12 (stereo not given) | 1.17 | -0.346 (inactive) | 0.0768 (inactive) | -0.282 (inactive) | 2.81 | -0.671 (inactive) | -0.238 | -0.641 | 0.556 | -0.175
8 | COc1cc2c(cc1OC)CN(C(=O)[C@@H]1[C@H]3C(=O)O[C@H](c4ccccc4)[C@H](c4ccccc4)N3[C@H](c3ccccc3OCCO)[C@@]13C(=O)Nc1ccc(C#CC4(O)CCCCCC4)cc13)CC2 | 1.54 | 2.74 (inactive) | 0.563 (inactive) | 5.14 (inactive) | 2.09 | 2.26 (inactive) | 0 | 0.56 | 0.896 | -0.0357
9 | [N-]=[N+]=NCc1ccccc1C[C@@]1(C(N)=O)N=C(c2ccc(OCCCO)cc2)O[C@@H]1c1ccccc1CN=[N+]=[N-] | 1.22 | 0.656 (inactive) | -0.0127 (inactive) | 0.0339 (inactive) | 2.94 | 0.585 (inactive) | 0.123 | -0.0392 | 0.808 | 0.263
10 | CC(C)CCC[C@@H](C)[C@H]1CC[C@@]2(C)C3=C(CC[C@]12C)[C@@]1(C)CC[C@H](OC(=O)c2ccc(Br)cc2)C(C)(C)C1CC3 (stereo not given in full) | 0.739 | -1.15 (inactive) | -1.28 (inactive) | -0.346 (inactive) | 0.172 | 2.77 (inactive) | -0.0542 | 0.326 | 0.888 | -0.0333
11 | NCCCCCCNC(=O)[C@@H]1C[C@@H]2C(=O)N3CCC[C@H]3C(=O)N2[C@@H]1c1ccc(O)cc1 | 1.25 | -0.723 (inactive) | -1.22 (inactive) | -0.476 (inactive) | 2.02 | -1.03 (inactive) | -0.0912 | 1.58 | 0.494 | -0.0568
12 | COC(=O)[C@]1(CCS(=O)(=O)c2ccccc2)N=C(c2ccc(OCCCO)cc2)O[C@@H]1c1ccccc1CN=[N+]=[N-] | 1.54 | 1.6 (inactive) | 1.13 (inactive) | 37 (active) | 3.09 | -0.33 (inactive) | 0.0956 | 0.839 | 0.941 | -0.0972
13 | Cc1ccc(S[C@]2(C(=O)NC(C)C)CC(=O)N(C3Cc4ccccc4C3)[C@@H]2c2ccc(CO)cc2I)cc1 | 0.871 | -0.801 (inactive) | -2.68 (inactive) | -0.0369 (inactive) | 3.32 | 0.733 (inactive) | -0.0131 | -0.0975 | -0.505 | -0.37
14 | COCCCNC(=O)[C@@H]1c2ccccc2C(=O)N(Cc2ccccc2C(F)(F)F)[C@H]1c1ccc(CO)cc1 | 0.12 | -0.409 (inactive) | -0.514 (inactive) | -0.368 (inactive) | 0.73 | 0.598 (inactive) | -0.0855 | -0.789 | -0.941 | -0.0146
15 | O=C(CS)NCCCCCCNC(=O)[C@@H]1C[C@@H]2C(=O)N3CCC[C@H]3C(=O)N2[C@@H]1c1cccc(OCCO)c1 | 1.35 | -1.69 (inactive) | 0.335 (inactive) | -0.365 (inactive) | 2.35 | 1.2 (inactive) | 0.177 | 0.488 | 1 | 0.0195
16 | COc1ccc(NN2C(C(O)c3ccco3)C=CC3C(=O)N(C4CCCCC4)C(=O)C32)cc1 (stereo not given) | 1.56 | 0.0039 (inactive) | -0.134 (inactive) | 0.705 (inactive) | 3.06 | -0.465 (inactive) | 0.0405 | 0.89 | 1.03 | 0.191
